The results in this text go back to PubChem BioAssay (Tox21).

Inconclusive results are not listed. Activity calls are given as the source filed them. Calls come from the whole dose curve; as a rule, active = well fitted cell-killing curve with a large enough effect in the repeat runs; inconclusive = weak or mixed curves, or effect the other way; inactive = flat fitted curve, though single readings scatter.
% is set by controls: 0 for no effect and ±100 for the full control effect; potency is the fitted concentration of half-maximal effect.

The assay can be described thus: qHTS RealTime-Glo MT Cell Viability Assay in HEK293 cells - 16 hour (AID 1224872). For activity change, negative = cytotoxicity: top concentration of the series differs between compounds. Note: nearly all actives have a fitted effect of over 50% in size. To be noted: RealTime-Glo luminescence; series mostly up to 76.8 µM; activity change, negative = cytotoxicity: at the top concentration. Put shortly:
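Assay medium contained NanoLuc luciferase plus cell-permeant prosubstrate, added with HEK293 cells at 600 cells/well. After 5 h at 37 C/5% CO2 compounds were added; plates stayed at 37 C for 40 h with serial luminescence reads.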
For orientation: Quantitative high-throughput screening tests each substance at several concentrations.
In the case of `CN(Cc1ccc(C(C)(C)C)cc1)Cc1cccc2ccccc12`, the “activity change, negative = cytotoxicity” value is -21.3% [at 35.3 µM] (inactive).

Regarding `COc1ccc(-c2nc3ccc(C4=NNC(=O)CC4C)cc3[nH]2)cc1` (centres undefined), the Potency was 9.52 µM (active).

As to `CN1CCC(=C2c3ccccc3Sc3ccccc32)CC1`, the “activity change, negative = cytotoxicity” value was -6.8% [at 35.3 µM] (inactive).

Regarding `CCCCC(=O)OCC(=O)[C@H]1[C@H](C)C[C@H]2[C@@H]3C[C@H](F)C4=CC(=O)C=C[C@]4(C)[C@@]3(F)[C@@H](O)C[C@@]21C`, the “activity change, negative = cytotoxicity” value is -4.42% [at 35.3 µM] (inactive).

For the molecule `Clc1ccc2c(c1)CCc1cccnc1C2=C1CCNCC1`, the “activity change, negative = cytotoxicity” value was -34.6% [at 35.3 µM] (inactive).

Consider `CCn1cc(C(=O)O)c(=O)c2cnc(N3CCNCC3)nc21`, for which the “activity change, negative = cytotoxicity” value was 3.93% [at 35.3 µM] (inactive).

Consider `CCOc1ccc(N=Nc2ccc(/C=C/c3ccc(N=Nc4ccc(OCC)cc4)cc3S(=O)(=O)O)c(S(=O)(=O)O)c2)cc1`, for which the “activity change, negative = cytotoxicity” value was -6.75% (inactive).

Consider `COc1cc(C(=O)OCCCN2CCCN(CCCOC(=O)c3cc(OC)c(OC)c(OC)c3)CC2)cc(OC)c1OC`, for which the Potency was 5.35 µM (active).

In the case of `NS(=O)(=O)c1ccc(N2CCCCS2(=O)=O)cc1`, the “activity change, negative = cytotoxicity” value is 0.974% [at 35.3 µM] (inactive).

As for `CCCCCCCC/C=C\CCCCCCCC(=O)OCC`, the “activity change, negative = cytotoxicity” value was 6.64% (inactive).

On to `Nc1cc(C(=O)O)c(O)c(S(=O)(=O)O)c1`, for which the “activity change, negative = cytotoxicity” value was 8.02% (inactive).

With `C/C=C/C(=O)CC`, the activity change, negative = cytotoxicity is 1.69% [at 15.8 µM] (inactive).

`ClCCOCCOCCCl`: the “activity change, negative = cytotoxicity” value is 8.77% (inactive).

As to `CCN(CC)CCNC(=O)c1cc(Br)c(N)cc1OC`, the “activity change, negative = cytotoxicity” value is 1.62% [at 35.3 µM] (inactive).

As to `O=C(O)C(S)C(S)C(=O)O` (centres undefined), the “activity change, negative = cytotoxicity” value is 7.24% [at 35.3 µM] (inactive).

Take `O=[N+]([O-])c1ccc2[nH]ncc2c1`: the “activity change, negative = cytotoxicity” value is -3.15% (inactive).

Consider `CCCCCCCCCCO[C@@H]1O[C@H](CO)[C@@H](O)[C@H](O)[C@H]1O`, for which the “activity change, negative = cytotoxicity” value is -24% (inactive).

On to `CCCCCCCCCCCCCCCCCCOS(=O)(=O)O`, for which the “activity change, negative = cytotoxicity” value is -23.9% (inactive).

For `CN(C)c1ccc(/C=C/c2ccc([N+](=O)[O-])cc2)cc1`, the activity change, negative = cytotoxicity was -4.94% [at 6.97 µM] (inactive).

With `C[N+]1(C)CCC(OC(=O)C(O)(c2ccccc2)C2CCCC2)C1` (centres undefined), the “activity change, negative = cytotoxicity” value was 1.36% [at 35.3 µM] (inactive).

As for `CCO[Si](CCCCl)(OCC)OCC`, the “activity change, negative = cytotoxicity” value is 7.59% (inactive).

On to `Nc1ncn([C@H]2C[C@H](O)[C@@H](CO)O2)c(=O)n1`, for which the “activity change, negative = cytotoxicity” value was 3.05% [at 35.3 µM] (inactive).

Consider `O=C1OC(=O)C2C3C=CC(C3)C12` (centres undefined), for which the “activity change, negative = cytotoxicity” value is 5.13% (inactive).

Turning to `CCCCCCCCO[C@@H]1O[C@H](CO)[C@@H](O)[C@H](O)[C@H]1O`, the “activity change, negative = cytotoxicity” value was -0.187% (inactive).

`C/C(=C(\CCOP(=O)(O)O)SC(=O)c1ccccc1)N(C=O)Cc1cnc(C)nc1N`: the activity change, negative = cytotoxicity is 2.81% [at 6.97 µM] (inactive).

Consider `CCCCOC(=O)CCCCCCCC(=O)OCCCC`, for which the “activity change, negative = cytotoxicity” value was 16.4% (inactive).

As for `CN1C[C@H]2c3ccccc3Oc3ccc(Cl)cc3[C@@H]2C1`, the “activity change, negative = cytotoxicity” value was -17.7% [at 35.3 µM] (inactive).

Consider `O=C(O)c1ccccc1Cl`, for which the “activity change, negative = cytotoxicity” value was -0.863% (inactive).

In the case of `Cc1cc(N)c2cc(NC(=O)Nc3ccc4nc(C)cc(N)c4c3)ccc2n1`, the “activity change, negative = cytotoxicity” value was -12% [at 35.3 µM] (inactive).

For the molecule `O=C1CCC(=O)O1`, the “activity change, negative = cytotoxicity” value is 7.56% (inactive).

Consider `O=C(NCCO[N+](=O)[O-])c1cccnc1`, for which the “activity change, negative = cytotoxicity” value is -1.78% [at 35.3 µM] (inactive).

Regarding `CCN(CC)CCOC(=O)C(Cc1cccc2ccccc12)CC1CCCO1` (centres undefined), the “activity change, negative = cytotoxicity” value is -25.9% [at 35.3 µM] (inactive).

In the case of `C[C@H](CCC(=O)O)[C@H]1CC[C@H]2[C@@H]3CC[C@@H]4C[C@H](O)CC[C@]4(C)[C@H]3C[C@H](O)[C@]12C`, the “activity change, negative = cytotoxicity” value was -24.5% (inactive).

For the molecule `CCc1cc(C2=C(C(=O)O)N(c3ccccc3C(F)(F)F)S(=O)(=O)c3ccccc32)cc2c1OCO2`, the “activity change, negative = cytotoxicity” value is -1.4% (inactive).
